Data published in the supplement of paper PMC10127200.
Structures can show the parent of a compound that is named as a salt.

How the values were obtained:
Assay in all cases: Euclidean distance of Cell Painting phenotypic profile (signed KS, 77 features) to DMSO centroid (dimensionless distance); 5 or 10 uM (library dependent); higher = stronger phenotypic change vs DMSO (phenoactivity)
Settings in all cases: 48 h
[1] = system: 786-O
In short: (§1)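 Library compounds were applied at 10 or 5 uM, depending on the library, with 0.1% DMSO final, for 48 h to five cancer lines and a healthy fibroblast line. After staining, cells were imaged confocally at 20X across 9 fields per well, and Harmony extracted 77 features, each scored as a signed Kolmogorov-Smirnov statistic against vehicle wells on the same plate. Phenoactivity is the Euclidean distance between each profile and the median vehicle profile, with profiles first plate-position corrected, correlation-weighted and averaged over replicates at the top dose.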

[2] = system: A549
In short: as §1

[3] = system: FB
In short: as §1

[4] = system: HEPG2
In short: as §1

[5] = system: OVCAR4
In short: as §1

SMILES | Euclidean distance [1] | Euclidean distance [2] | Euclidean distance [3] | Euclidean distance [4] | Euclidean distance [5]
Clc1ccc(COC(Cn2ccnc2)c2ccc(Cl)cc2Cl)c(Cl)c1 (stereo not given) [Miconazole Nitrate] | 1.25 | 1.35 | 0.864 | 0.872 | 0.979
COc1cc2ccc(=O)oc2cc1O [Scopoletin] | 1.25 | 0.713 | 0.934 | 0.82 | 1.3
O=C(Nc1ccc(OC(F)(F)Cl)cc1)c1cnc(N2CC[C@@H](O)C2)c(-c2cc[nH]n2)c1 [Asciminib (ABL001)] | 1.54 | 1.72 | 1.32 | 1.2 | 1.39
CCCNC(=O)NS(=O)(=O)c1ccc(Cl)cc1 [Chlorpropamide] | 1.01 | 0.601 | 0.968 | 0.632 | 1.99
O=c1c(-c2ccc(O)cc2)coc2cc(O[C@@H]3O[C@H](CO)[C@@H](O)[C@H](O)[C@H]3O)ccc12 [Daidzin] | 0.57 | 0.784 | 0.914 | 0.745 | 1.17
CCOC(=O)c1ncn2c1CN(C)C(=O)c1cc(F)ccc1-2 [Flumazenil] | 1.08 | 0.73 | 1.11 | 0.383 | 0.959
Nc1ccncc1N [3.4-Diaminopyridine] | 1.58 | 1.24 | 1.38 | 0.828 | 1.15
Nc1[nH]cnc2ncnc1-2 [Adenine HCl] | 1.09 | 0.466 | 1.18 | 0.46 | 1.59
CCc1ccc(Cc2ccc3c(c2)[C@]2(OC3)O[C@H](CO)[C@@H](O)[C@H](O)[C@H]2O)cc1 [Tofogliflozin(CSG 452)] | 1.15 | 1.03 | 0.713 | 0.386 | 1.56
CC1(C)[C@@H](O[C@H]2O[C@H](C(=O)O)[C@@H](O)[C@H](O)[C@H]2O[C@@H]2O[C@H](C(=O)O)[C@@H](O)[C@H](O)[C@H]2O)CC[C@]2(C)[C@H]3C(=O)C=C4[C@@H]5C[C@@](C)(C(=O)O)CC[C@]5(C)CC[C@@]4(C)[C@]3(C)CC[C@@H]12 [Glycyrrhizin (Glycyrrhizic Acid)] | 1.52 | 0.67 | 1.38 | 0.607 | 1.47
CSc1ccc(OCc2ncc([N+](=O)[O-])n2C)cc1 [Fexinidazole] | 1.24 | 1.03 | 0.976 | 0.857 | 1.16
C[C@]12C=CC(=O)N[C@@H]1CC[C@@H]1[C@@H]2CC[C@]2(C)[C@@H](C(=O)Nc3cc(C(F)(F)F)ccc3C(F)(F)F)CC[C@@H]12 [Dutasteride] | 1.17 | 1.7 | 1.03 | 0.422 | 1.01
Cc1nnc(SCC2=C(C(=O)O)N3C(=O)[C@@H](NC(=O)Cn4cnnn4)[C@H]3SC2)s1 [Cefazolin] | 1.28 | 0.455 | 1.6 | 0.891 | 1.58
COc1c2occc2cc2ccc(=O)oc12 [Methoxsalen] | 0.745 | 0.658 | 0.948 | 0.988 | 1.08
O=C(C1CCCCC1)N1CC(=O)N2CCc3ccccc3C2C1 (stereo not given) [Praziquantel] | 0.868 | 0.773 | 0.97 | 0.33 | 1.36
CNC(=O)c1cc(COc2nnc(Nc3ccc(Cl)cc3)c3ccoc23)ccn1 [Telatinib] | 1.21 | 0.814 | 2.01 | 1.41 | 1.74
Cc1ccccc1C(OCCN(C)C)c1ccccc1 (stereo not given) [Orphenadrine Hydrochloride] | 0.905 | 1.11 | 0.736 | 0.938 | 1.08
O=c1n(CCCN2CCN(c3cccc(Cl)c3)CC2)nc2ccccn12 [Trazodone] | 0.477 | 1.03 | 0.908 | 0.599 | 1.37
CN(C(=O)c1ccc(F)cc1C(F)(F)F)C1CCN(c2nnc(-c3ccnn3C)c3ccccc23)CC1 | 1.45 | 0.959 | 1.03 | 1 | 1.53
N#C[C@@H]1C[C@@H]2C[C@@H]2N1C(=O)[C@@H](N)C12CC3CC(CC(O)(C3)C1)C2 [Saxagliptin hydrate] | 0.976 | 0.951 | 0.817 | 0.598 | 1.53
CCOC(=O)[N-]c1c[n+](N2CCOCC2)no1 [Molsidomine] | 0.969 | 1.06 | 0.842 | 0.73 | 1.63
CC(C)n1c(/C=C/C(O)CC(O)CC(=O)O)c(-c2ccc(F)cc2)c2ccccc21 (stereo not given) [Fluvastatin Sodium] | 3.02 | 2.4 | 3.84 | 1.86 | 2.29
CN1[C@@H]2CC[C@H]1C[C@@H](OC(=O)c1c[nH]c3ccccc13)C2 [Tropisetron HCl] | 0.839 | 1.16 | 1.16 | 0.825 | 0.93
CN1CCN(C(c2ccccc2)c2ccccc2)CC1 [Cyclizine 2HCl] | 1.05 | 0.919 | 1.58 | 0.689 | 1.37
O=C(/C=C/C=C/c1ccc2c(c1)OCO2)N1CCCCC1 [Piperine] | 1.7 | 0.714 | 1.06 | 0.563 | 1.49

SMILES | Euclidean distance [1] | Euclidean distance [2] | Euclidean distance [3] | Euclidean distance [4] | Euclidean distance [5]
Cc1cc(C)nc(NS(=O)(=O)c2ccc(N)cc2)n1 [Sulfamethazine] | 1.04 | 0.914 | 0.861 | 0.849 | 1.17
Cc1ccc(Sc2ccccc2N2CCNCC2)c(C)c1 [Vortioxetine] | 2.68 | 2.71 | 2.68 | 5.06 | 2.43
NC(=O)c1nc(F)cnc1O [Favipiravir (T-705)] | 0.685 | 0.513 | 0.835 | 0.762 | 0.894
CN1c2ccccc2C(=O)N2CCc3c([nH]c4ccccc34)C21 (stereo in doubt) [Evodiamine] | 2.67 | 2.85 | 1.59 | 2.03 | 1.81
CN1CC[C@H](c2c(O)cc(O)c3c(=O)cc(-c4ccccc4Cl)oc23)[C@H](O)C1 [Flavopiridol (Alvocidib)] | 3.09 | 3.07 | 3.22 | 2.66 | 3.72
C[C@]12C=CC(=O)C=C1CC[C@@H]1[C@@H]2C(=O)C[C@@]2(C)[C@H]1CC[C@]2(O)C(=O)CO [Prednisone] | 2.09 | 2.37 | 2.39 | 1.49 | 2.03
CCOC(=O)C1=C(C)NC(C)=C(C(=O)OC)C1c1cccc(Cl)c1Cl (stereo not given) [Felodipine] | 1.02 | 1.19 | 0.651 | 0.85 | 0.942
O=C(c1ccccc1)c1ccc2n1CCC2C(=O)O (stereo not given) [Ketorolac tromethamine salt] | 0.861 | 0.868 | 0.834 | 0.47 | 0.82
Nc1ccc(S(=O)(=O)Nc2nccs2)cc1 [Sulfathiazole] | 0.815 | 0.811 | 0.62 | 0.824 | 0.818
CC(CN(C)C)CN1c2ccccc2CCc2ccccc21 (stereo not given) [Trimipramine Maleate] | 1.08 | 1.02 | 1.91 | 1.2 | 1.57
CC(=O)[C@@]1(O)CC[C@H]2[C@@H]3CCC4=CC(=O)CCC4=C3[C@@H](c3ccc(N(C)C)cc3)C[C@@]21C [Ulipristal] | 0.949 | 1.22 | 1.05 | 1.13 | 0.761
Nc1nc(N)nc(-c2cc(Cl)ccc2Cl)n1 [Irsogladine] | 1.09 | 1.05 | 0.809 | 0.613 | 1.41
Cc1c(C)c2c(c(C)c1O)CC[C@@](C)(CCC[C@H](C)CCC[C@H](C)CCCC(C)C)O2 [Vitamin E] | 0.972 | 1.04 | 0.892 | 0.644 | 1.43
CC1(C)S[C@@H]2[C@H](NC(=O)[C@H](NC(=O)N3CCNC3=O)c3ccccc3)C(=O)N2[C@H]1C(=O)O [Azlocillin sodium salt] | 0.826 | 0.805 | 1.08 | 0.67 | 1.47
CCN1CCCC1CNC(=O)c1cc(S(N)(=O)=O)ccc1OC (stereo not given) [Sulpiride] | 0.713 | 1.29 | 0.953 | 1.17 | 0.676
C[C@@H](O)[C@H]1C(=O)N2C(C(=O)O)=C(S[C@@H]3CN[C@H](C(=O)Nc4cccc(C(=O)O)c4)C3)[C@H](C)[C@H]12 [Ertapenem sodium] | 0.672 | 0.953 | 0.956 | 0.854 | 0.913
Cc1oncc1C(=O)Nc1ccc(C(F)(F)F)cc1 [Leflunomide] | 2.25 | 2.41 | 2.37 | 1.3 | 2.17
CC(C)(C)NC[C@H](O)COc1nsnc1N1CCOCC1 [Timolol Maleate] | 1.22 | 0.771 | 0.609 | 0.591 | 1.76
CN1CCc2nc(C(=O)N[C@@H]3C[C@@H](C(=O)N(C)C)CC[C@@H]3NC(=O)C(=O)Nc3ccc(Cl)cn3)sc2C1 [Edoxaban] | 1.02 | 0.603 | 0.835 | 0.275 | 0.602
C=CCc1ccc(O)c(-c2cc(CC=C)ccc2O)c1 [Magnolol] | 1.13 | 0.915 | 0.817 | 0.94 | 1.17
CC12CCC(CC1)C(C)(C)O2 [Eucalyptol] | 0.884 | 0.614 | 0.855 | 0.869 | 0.746
CN[C@@H](C)C(=O)N[C@H](C(=O)N1CCC[C@H]1c1nc(C(=O)c2ccc(F)cc2)cs1)C1CCCCC1 | 1.14 | 1.17 | 1.22 | 1.51 | 2.13
NCCCC(N)(C(=O)O)C(F)F (stereo not given) [Eflornithine hydrochloride hydrate] | 1.45 | 1.26 | 1.21 | 0.792 | 1.43
C[C@H](CSC(=O)c1ccccc1)C(=O)N1C[C@@H](Sc2ccccc2)C[C@H]1C(=O)O [Zofenopril calcium] | 0.845 | 0.393 | 0.787 | 0.559 | 0.93
CS(=O)(=O)c1ccc(Oc2cc(F)cc(C#N)c2)c2c1[C@H](O)C(F)(F)C2 | 1.1 | 1.02 | 1.28 | 0.605 | 1.38
